Assay results taken from PubChem BioAssay (Tox21).
“And” between values parts separate entries of the source, which are not always exact repeats. Equal entries are not always repeated. Inconclusive results are not listed. A call without a number means that no potency is given here. More than one record can exist for a structure, and the calls need not agree. The source made the active and inactive calls. Unless noted, calls come from the whole dose curve; as a rule, active = well fitted curve in the direction sought with a large enough effect in the repeat runs; inconclusive = weak or mixed curves; inactive = no such curve, though single readings can be large; an effect the other way counts as inactive or inconclusive.

Legend:
[1] = qHTS assay to identify small molecule agonists of H2AX (AID 1224845; active = well fitted activation curve with a large enough effect in the signal ratio in the repeat runs, not every such curve was filed as active; the % refers to the signal ratio; note: potency is the fitted concentration of half-maximal effect)
How it was run: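 Phospho-H2AX Ser139 measured by HTRF (ex 320 nm; em 665 and 620 nm) after 24 hr antibody incubation. Compounds, 15 concentrations, 0.76% DMSO, were applied to CHO-K1 cells for 3hr at 37C before lysis.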

[2] = qHTS assay to identify small molecule agonists of the hypoxia (HIF-1) signaling pathway (AID 1224846; active = well fitted activation curve with a large enough effect in the signal ratio in the repeat runs, not every such curve was filed as active; the % refers to the signal ratio)
How it was run: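 A low-serum medium (0.5% dialyzed FBS) holding 2,000 HRE-bla ME-180 cells per well is preincubated for 5 hrs, dosed with compounds by pintool, and kept a further 17 hrs at 37C, 5% CO2 before CCF4-AM FRET detection of beta-lactamase.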

[3] = qHTS RealTime-Glo MT Cell Viability Assay in HepG2 cells - 24 hour (AID 1224867); note: nearly all actives have a fitted effect of over 50% in size; note: potency is the fitted concentration of half-maximal effect
How it was run: (§1)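 Cells + NanoLuc/prosubstrate dispensed (600 cells/well) → 5 h at 37 C/5% CO2 → compounds in DMSO transferred → 40 h incubation at 37 C, luminescence read at 0, 8, 16, 24, 32, 40 h.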

[4] = qHTS RealTime-Glo MT Cell Viability Assay in HEK293 cells - 32 hour (AID 1224868); note: nearly all actives have a fitted effect of over 50% in size; note: potency is the fitted concentration of half-maximal effect
How it was run: (§2)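 Tox21 10K qHTS, HEK293, 600 cells/well, RealTime-Glo reagent co-dispensed with cells; 5 h preincubation, compound by pintool, 37 C, luminescence at 0–40 h.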

[5] = A CellTox Green Cytotoxicity Assay to monitor cytotoxicity in HEK293 cells - 0 hour (AID 1224869); note: nearly all actives have a fitted effect of over 50% in size; note: potency is the fitted concentration of half-maximal effect
How it was run: (§3)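 Fluorescence intensity, read at 0, 8, 16, 24, 32 and 40 h of compound treatment, reflected dye binding to DNA of dead HEK293 cells; compounds (23 nL, DMSO) were added 5 h after plating cells with reagent.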

[6] = qHTS RealTime-Glo MT Cell Viability Assay in HEK293 cells - 16 hour (AID 1224872); note: nearly all actives have a fitted effect of over 50% in size; note: potency is the fitted concentration of half-maximal effect
How it was run: as §2

[7] = qHTS RealTime-Glo MT Cell Viability Assay in HepG2 cells - 8 hour (AID 1224873); note: nearly all actives have a fitted effect of over 55% in size; note: potency is the fitted concentration of half-maximal effect
How it was run: (§4)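 Real-time viability: cells seeded at 600 per well together with NanoLuc and cell-permeant prosubstrate, compounds added after 5 h incubation. Luminescence tracked at 0, 8, 16, 24, 32 and 40 h of exposure.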

[8] = A CellTox Green Cytotoxicity Assay to monitor cytotoxicity in HEK293 cells - 24 hour (AID 1224875); note: nearly all actives have a fitted effect of over 45% in size
How it was run: as §3

[9] = A CellTox Green Cytotoxicity Assay to monitor cytotoxicity in HepG2 cells - 16 hour (AID 1224876); note: nearly all actives have a fitted effect of over 45% in size; note: potency is the fitted concentration of half-maximal effect
How it was run: (§5)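 Using 1536-well format, dye-containing HepG2 suspension was seeded, allowed 5 h at 37 C/5% CO2, dosed by pintool with compounds, positive and negative controls, and imaged for fluorescence across 40 h.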

[10] = qHTS RealTime-Glo MT Cell Viability Assay in HepG2 cells - 32 hour (AID 1224877); note: nearly all actives have a fitted effect of over 55% in size; note: potency is the fitted concentration of half-maximal effect
How it was run: as §1

[11] = A CellTox Green Cytotoxicity Assay to monitor cytotoxicity in HepG2 cells - 24 hour (AID 1224878); note: nearly all actives have a fitted effect of over 45% in size; note: potency is the fitted concentration of half-maximal effect
How it was run: as §5

[12] = qHTS RealTime-Glo MT Cell Viability Assay in HEK293 cells - 0 hour (AID 1224880); note: top concentration of the series differs between compounds; nearly all actives have a fitted effect of over 45% in size
How it was run: (§6)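 Viable HEK293 cells reduce a cell-permeant prosubstrate; the product diffuses out and is consumed by NanoLuc in the medium to give light. Compounds went in after a 5 h incubation and plates were read over the treatment course.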

[13] = A CellTox Green Cytotoxicity Assay to monitor cytotoxicity in HEK293 cells - 32 hour (AID 1224881); note: nearly all actives have a fitted effect of over 40% in size; note: potency is the fitted concentration of half-maximal effect
How it was run: as §3

[14] = qHTS assay to identify small molecule agonists of H2AX - cell viability counter screen (AID 1224847; calls by dose curve; note: nearly all actives have a fitted effect of over 30% in size; note: potency is the fitted concentration of half-maximal effect)
How it was run: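 Cells plated first: CHO-K1, 1000 per well in 10% FBS medium, incubated overnight at 37C. Then 15-point compound titration added (final DMSO 0.76%) for 3 hr. Finally CellTiter-Glo added and luminescence read.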

[15] = qHTS assay to identify small molecule antagonists of the estrogen related receptor (ERR) signaling pathway from Tox21 library (AID 1224848)
How it was run: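 Reading was by luminescence 30 min after ONE-Glo addition. Before that, ERR cells at 2,000 per well had rested 6 h at 37 C/5% CO2 and then received pin-tooled compounds in DMSO for 18 h at 37 C.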

[16] = qHTS assay to identify small molecule agonists of the estrogen related receptor (ERR) signaling pathway from Tox21 library (AID 1224849; calls by dose curve; note: nearly all actives have a fitted effect of over 15% in size); conditions: ERR reporter cell line, ONE-Glo luciferase, 18 h
How it was run: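 Screening used an NTP-provided ERR luciferase cell line. Compounds in DMSO were added 6 h after seeding and left 18 h at 37 C before a 30 min ONE-Glo step and luminescence reading.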

[17] = A CellTox Green Cytotoxicity Assay to monitor cytotoxicity in HEK293 cells - 40 hour (AID 1224871); note: nearly all actives have a fitted effect of over 45% in size; note: potency is the fitted concentration of half-maximal effect
How it was run: as §3

[18] = qHTS RealTime-Glo MT Cell Viability Assay in HEK293 cells - 40 hour (AID 1224874); conditions: RealTime-Glo luminescence; max response: stronger effect = lower value; note: nearly all actives have a fitted effect of over 50% in size; note: potency is the fitted concentration of half-maximal effect
How it was run: as §6

[19] = A CellTox Green Cytotoxicity Assay to monitor cytotoxicity in HepG2 cells - 40 hour (AID 1224879); note: nearly all actives have a fitted effect of over 40% in size; note: potency is the fitted concentration of half-maximal effect
How it was run: as §5

[20] = qHTS RealTime-Glo MT Cell Viability Assay in HepG2 cells - 40 hour (AID 1224870); note: nearly all actives have a fitted effect of over 50% in size; note: potency is the fitted concentration of half-maximal effect
How it was run: as §4

[21] = at 92.4 µM (top of the series) unless noted

CC(=O)OC1(c2ccccc2)CCN(CCc2ccccc2)CC1
Potency [1]: inactive | outcome [2]: inactive | Potency [3]: inactive | Potency [4]: 31.6 µM (active) | Potency [5]: inactive | Potency [6]: 25.1 µM (active) | Potency [7]: inactive | Potency [8]: inactive | Potency [9]: inactive | Potency [10]: inactive | Potency [11]: inactive | Potency [12]: inactive | Potency [13]: inactive

ClC1=C(Cl)[C@]2(Cl)[C@@H]3[C@@H]4C[C@@H]([C@H]5O[C@@H]45)[C@@H]3[C@@]1(Cl)C2(Cl)Cl
Potency [1]: 17.9 µM (active) | Potency [14]: 50.5 µM (active) | Potency [15]: 43.3 µM (active) | activity change, positive = activation [16, 21]: -52.1% (inactive) | Potency [3]: 43.6 µM (active) | Potency [4]: 21.9 µM (active) | Potency [5]: 43.6 µM (active) | Potency [17]: 51.9 µM (active) | Potency [6]: 21.9 µM (active) | Potency [7]: 43.6 µM (active) | Potency [18]: 44.9 µM (active) | Potency [9]: 54.9 µM (active) | Potency [10]: 49 µM (active) | Potency [11]: 49 µM (active) | Potency [19]: 49 µM (active) | Potency [12]: inactive | Potency [13]: 43.6 µM (active)

CCCN(CCC)CCc1c[nH]c2ccccc12
Potency [1]: inactive | outcome [2]: inactive | Potency [3]: inactive | Potency [4]: inactive | Potency [5]: inactive | Potency [17]: inactive | Potency [6]: inactive | Potency [7]: inactive | max response [18]: -15.2% (inactive) | Potency [8]: inactive | Potency [9]: inactive | Potency [10]: inactive | Potency [11]: inactive | Potency [12]: inactive | Potency [13]: inactive

CC(Cl)CN(C)C (centres undefined)
Potency [1]: inactive | outcome [2]: inactive | Potency [14]: inactive | Potency [3]: inactive | Potency [20]: inactive | Potency [7]: inactive | Potency [9]: inactive | Potency [10]: inactive | Potency [11]: inactive | Potency [19]: inactive

CCc1nn(C)c(C(=O)NCc2ccc(C(C)(C)C)cc2)c1Cl
Potency [1]: inactive | Potency [14]: 56.6 µM (active) | Potency [15]: 0.0486 µM (active) | activity change, positive = activation [16, 21]: -58.3% (inactive) | Potency [3]: inactive | Potency [4]: 0.0347 µM (active) | Potency [5]: inactive | Potency [20]: inactive | Potency [6]: 0.0871 µM (active) | Potency [7]: inactive | Potency [18]: 0.0977 µM (active) | Potency [9]: inactive | Potency [11]: inactive | Potency [19]: inactive | Potency [12]: inactive | Potency [13]: inactive

Clc1ccc(COC(Cn2ccnc2)c2ccc(Cl)cc2Cl)cc1 (centres undefined)
Potency [1]: inactive | Potency [14]: 66.6 µM (active) and 56.4 µM (active) | Potency [15]: 20.2 µM (active) and 21.6 µM (active) and 18.8 µM (active) | activity change, positive = activation ([16]; at 42.5 µM (top of the series)): -55.4% (inactive) | activity change, positive = activation ([16]; at 92.4 µM (top of the series)): -77.5% (inactive) and -81.9% (inactive) | Potency [3]: 43.5 µM (active) | Potency [4]: 18.2 µM (active) and 24.4 µM (active) and 9.52 µM (active) | Potency [5]: inactive | Potency [20]: 48.8 µM (active) | Potency [6]: 20.4 µM (active) and 19.4 µM (active) | Potency [7]: 43.5 µM (active) | Potency [18]: 16.2 µM (active) and 24.4 µM (active) | Potency [9]: 54.7 µM (active) | Potency [10]: 48.8 µM (active) | Potency [11]: 45.7 µM (active) and 54.7 µM (active) | Potency [19]: 45.7 µM (active) and 54.7 µM (active) and 16.9 µM (active) | Potency [12]: inactive | Potency [13]: 45.7 µM (active) and 54.7 µM (active) and inactive
